# Data from PubChem BioAssay (NCI).
# Several values for one entry are separate records, joined by “and”; a condition that tells them apart may be missing. Equal values may be shown once. About 83,000 compounds went through this panel and 20% of them were active in at least one assay; those are over-represented in the sample as a whole.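 Compound tested at a single concentration for 48 hours in 96-well plates; a percent growth value below 10 was scored as active.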 Activity calls are given as the source filed them.
# How the values were obtained:
# Test in all cases: NCI-60 one-dose screen, 48 h (100 = growth as untreated, 0 = no growth, -100 = all killed)
# HCT-15 colon = test system: HCT-15 colon
# HT29 colon = test system: HT29 colon
# SNB-75 CNS = test system: SNB-75 CNS
# SNB-19 CNS = test system: SNB-19 CNS
# U251 CNS = test system: U251 CNS
# PC-3 prostate = test system: PC-3 prostate
# SK-MEL-5 melanoma = test system: SK-MEL-5 melanoma
# UACC-62 melanoma = test system: UACC-62 melanoma
# LOX IMVI melanoma = test system: LOX IMVI melanoma
# SK-MEL-28 melanoma = details: 10 µM
# SK-MEL-2 melanoma = test system: SK-MEL-2 melanoma
# EKVX NSCLC = test system: EKVX NSCLC
# SN12C renal = test system: SN12C renal
# UO-31 renal = test system: UO-31 renal
# TK-10 renal = test system: TK-10 renal
# ACHN renal = test system: ACHN renal
# Procedure: Growth inhibition of the ACHN human tumor cell line is measured as a screen for anti-cancer activity. Cells are grown in 96 well plates and exposed to the test compound for 48 hours. Compounds are tested at a single concentration, which is 10^-5 M for most compounds. The reported endpoint is percent growth (GI% or GIPRCNT), where numbers from 0 - 100% represent growth inhibition, and numbers from -100% - 0 represent cell death. For example, a value of 40 represents 60% growth inhibition. A value of 0 means no net growth occurred over the course of the experiment. A value of -40 indicates 40% of cells at the beginning of the experiment died by the end of the experiment. A value of -100 means all cells are dead at the end of the experiment.
# NCI-60 Human Tumor Cell Lines Screen was performed using the standard one-dose NCI protocol, which is described in more detail at https://dtp.cancer.gov/discovery_development/nci-60/default.htm.
# Compounds with GIPRCNT values below 10 were considered active. Activity score was based on GIPRCNT using the following formula: […]
# Score is 0 for GIPRCNT values of 100 or above, 50 for GIPRCNT values of 0, and 100 for GIPRCNT values of -100.
# CAKI-1 renal = test system: CAKI-1 renal
# A498 renal = test system: A498 renal
# CCRF-CEM leukemia = test system: CCRF-CEM leukemia
# MOLT-4 leukemia = test system: MOLT-4 leukemia
compound,measurement,setting,value
CC[C@@]1(O)C(=O)OCc2c1cc1n(c2=O)Cc2cc3c(CN(C)C)c(O)ccc3nc2-1,growth,HCT-15 colon; 10 µM,21.2% (inactive) and -10.4% (active)
same,growth,HT29 colon; 10 µM,-15.4% (active) and -22.9% (active)
same,growth,SNB-75 CNS; 10 µM,2.72% (active) and -62.8% (active)
same,growth,SNB-19 CNS; 10 µM,16% (inactive) and 10.7% (inactive)
same,growth,U251 CNS; 10 µM,-23% (active) and 2.06% (active)
same,growth,PC-3 prostate; 10 µM,-1.74% (active)
same,growth,SK-MEL-5 melanoma; 10 µM,-85.8% (active) and -77.4% (active)
same,growth,UACC-62 melanoma; 10 µM,-73.1% (active) and -71.5% (active)
same,growth,LOX IMVI melanoma; 10 µM,-14.1% (active) and -34.9% (active)
same,growth,SK-MEL-28 melanoma,19.5% (inactive)
same,growth,SK-MEL-2 melanoma; 10 µM,-36.9% (active) and -18.1% (active)
same,growth,EKVX NSCLC; 10 µM,9.24% (active) and 18.9% (inactive)
same,growth,SN12C renal; 10 µM,13.6% (inactive) and 14.3% (inactive)
same,growth,UO-31 renal; 10 µM,-45.7% (active) and -74.6% (active)
same,growth,TK-10 renal; 10 µM,2.54% (active) and -4.42% (active)
same,growth,ACHN renal; 10 µM,-40% (active) and -40.5% (active)
same,growth,CAKI-1 renal; 10 µM,-35% (active) and -16.2% (active)
same,growth,A498 renal; 10 µM,-50.8% (active) and -69.4% (active)
same,growth,CCRF-CEM leukemia; 10 µM,-28.7% (active)
same,growth,MOLT-4 leukemia; 10 µM,-3.69% (active) and -19.2% (active)
COc1ccc2sc3cccc(NCCN(C)C)c3c(=O)c2c1,growth,HCT-15 colon; 10 µM,32.2% (inactive) and -29.5% (active)
same,growth,HT29 colon; 10 µM,5.38% (active) and -36.9% (active)
same,growth,SNB-75 CNS; 10 µM,51.8% (inactive) and -6.29% (active)
same,growth,SNB-19 CNS; 10 µM,63.9% (inactive) and 13.6% (inactive)
same,growth,U251 CNS; 10 µM,-18.1% (active)
same,growth,PC-3 prostate; 10 µM,34.2% (inactive) and 21.1% (inactive)
same,growth,SK-MEL-5 melanoma; 10 µM,65.1% (inactive) and -98.2% (active)
same,growth,UACC-62 melanoma; 10 µM,64.4% (inactive) and -96.3% (active)
same,growth,LOX IMVI melanoma; 10 µM,17.1% (inactive) and -91% (active)
same,growth,SK-MEL-28 melanoma,85.8% (inactive) and -80.8% (active)
same,growth,SK-MEL-2 melanoma; 10 µM,77.3% (inactive) and 70.7% (inactive)
same,growth,EKVX NSCLC; 10 µM,26.2% (inactive)
same,growth,SN12C renal; 10 µM,45.1% (inactive) and 9.54% (active)
same,growth,UO-31 renal; 10 µM,17.4% (inactive) and -2.55% (active)
same,growth,TK-10 renal; 10 µM,36.1% (inactive) and 32.2% (inactive)
same,growth,ACHN renal; 10 µM,21.3% (inactive) and -28.3% (active)
same,growth,CAKI-1 renal; 10 µM,23.8% (inactive) and -29.8% (active)
same,growth,A498 renal; 10 µM,77.8% (inactive) and 5.39% (active)
same,growth,CCRF-CEM leukemia; 10 µM,21.3% (inactive)
same,growth,MOLT-4 leukemia; 10 µM,8.84% (active) and -15.2% (active)
CN(Cc1cnc2nc(N)nc(N)c2n1)c1ccc(C(=O)N[C@@H](CCC(=O)O)C(=O)O)cc1,growth,HCT-15 colon; 2.5 µM,28.5% (inactive)
same,growth,HCT-15 colon; 10 µM,36% (inactive)
same,growth,HT29 colon; 2.5 µM,29% (inactive)
same,growth,HT29 colon; 10 µM,25.9% (inactive)
same,growth,SNB-75 CNS; 2.5 µM,73.8% (inactive)
same,growth,SNB-75 CNS; 10 µM,66% (inactive)
same,growth,SNB-19 CNS; 2.5 µM,33.9% (inactive)
same,growth,SNB-19 CNS; 10 µM,29.5% (inactive)
same,growth,U251 CNS; 2.5 µM,34.1% (inactive)
same,growth,U251 CNS; 10 µM,38.3% (inactive)
same,growth,PC-3 prostate; 2.5 µM,33.8% (inactive)
same,growth,PC-3 prostate; 10 µM,37% (inactive)
same,growth,SK-MEL-5 melanoma; 2.5 µM,20% (inactive)
same,growth,SK-MEL-5 melanoma; 10 µM,3.31% (active)
same,growth,UACC-62 melanoma; 2.5 µM,24.5% (inactive)
same,growth,UACC-62 melanoma; 10 µM,16.8% (inactive)
same,growth,LOX IMVI melanoma; 2.5 µM,14.3% (inactive)
same,growth,LOX IMVI melanoma; 10 µM,16.3% (inactive)
same,growth,SK-MEL-2 melanoma; 2.5 µM,93.1% (inactive)
same,growth,SK-MEL-2 melanoma; 10 µM,83.2% (inactive)
same,growth,EKVX NSCLC; 2.5 µM,41.5% (inactive)
same,growth,EKVX NSCLC; 10 µM,47% (inactive)
same,growth,SN12C renal; 2.5 µM,33.3% (inactive)
same,growth,SN12C renal; 10 µM,26.9% (inactive)
same,growth,UO-31 renal; 2.5 µM,37.8% (inactive)
same,growth,UO-31 renal; 10 µM,32.3% (inactive)
same,growth,TK-10 renal; 2.5 µM,66.9% (inactive)
same,growth,TK-10 renal; 10 µM,67.7% (inactive)
same,growth,ACHN renal; 2.5 µM,24.9% (inactive)
same,growth,ACHN renal; 10 µM,29.4% (inactive)
same,growth,CAKI-1 renal; 2.5 µM,19.2% (inactive)
same,growth,CAKI-1 renal; 10 µM,15.5% (inactive)
same,growth,A498 renal; 2.5 µM,-11.8% (active)
same,growth,CCRF-CEM leukemia; 2.5 µM,12.9% (inactive)
same,growth,CCRF-CEM leukemia; 10 µM,18.8% (inactive)
same,growth,MOLT-4 leukemia; 2.5 µM,14.7% (inactive)
same,growth,MOLT-4 leukemia; 10 µM,10.9% (inactive)
CC/C(=C(\c1ccccc1)c1ccc(OCCN(C)C)cc1)c1ccccc1,growth,HCT-15 colon; 10 µM,7.63% (active)
same,growth,HCT-15 colon; 12.5 µM,-65% (active)
same,growth,HT29 colon; 10 µM,-11.2% (active)
same,growth,HT29 colon; 12.5 µM,-66.6% (active)
same,growth,SNB-75 CNS; 10 µM,39.9% (inactive)
same,growth,SNB-75 CNS; 12.5 µM,-4.48% (active)
same,growth,SNB-19 CNS; 10 µM,52.6% (inactive)
same,growth,SNB-19 CNS; 12.5 µM,1.19% (active)
same,growth,U251 CNS; 10 µM,4.8% (active)
same,growth,U251 CNS; 12.5 µM,-84.3% (active)
same,growth,PC-3 prostate; 10 µM,34.4% (inactive)
same,growth,PC-3 prostate; 12.5 µM,-30.7% (active)
same,growth,SK-MEL-5 melanoma; 10 µM,-95.2% (active)
same,growth,SK-MEL-5 melanoma; 12.5 µM,-94.3% (active)
same,growth,UACC-62 melanoma; 12.5 µM,-90.5% (active)
same,growth,LOX IMVI melanoma; 10 µM,-43.9% (active)
same,growth,LOX IMVI melanoma; 12.5 µM,-99% (active)
same,growth,SK-MEL-28 melanoma,11.3% (inactive)
same,growth,SK-MEL-2 melanoma; 10 µM,68.5% (inactive)
same,growth,SK-MEL-2 melanoma; 12.5 µM,-50% (active)
same,growth,EKVX NSCLC; 10 µM,60% (inactive)
same,growth,EKVX NSCLC; 12.5 µM,36.5% (inactive)
same,growth,SN12C renal; 10 µM,47.7% (inactive)
same,growth,SN12C renal; 12.5 µM,37.1% (inactive)
same,growth,UO-31 renal; 10 µM,40.3% (inactive)
same,growth,UO-31 renal; 12.5 µM,-62.4% (active)
same,growth,TK-10 renal; 10 µM,51.9% (inactive)
same,growth,TK-10 renal; 12.5 µM,56.2% (inactive)
same,growth,ACHN renal; 10 µM,60.6% (inactive)
same,growth,ACHN renal; 12.5 µM,25.9% (inactive)
same,growth,CAKI-1 renal; 10 µM,29.1% (inactive)
same,growth,CAKI-1 renal; 12.5 µM,9.74% (active)
same,growth,A498 renal; 10 µM,64.1% (inactive)
same,growth,A498 renal; 12.5 µM,-6.6% (active)
same,growth,CCRF-CEM leukemia; 10 µM,34.6% (inactive)
same,growth,CCRF-CEM leukemia; 12.5 µM,-14.1% (active)
same,growth,MOLT-4 leukemia; 10 µM,33.3% (inactive)
same,growth,MOLT-4 leukemia; 12.5 µM,-10.8% (active)
